Data reported in PubChem BioAssay AID1159580 (chemical genetic matrix, 2015).
The whole screen tested about 5,500 compounds, of which about 2,000 (36%) were called active. About 18% were inconclusive and are not listed. Cut-off read from the data, not from the text of the source: active = normalized growth mostly below about 0.91 (no sharp cut-off); inconclusive = no clear call, values can overlap the other calls; inactive = mostly above about 0.92. Some of the results follow.

Test: chemical genetic growth profiling, strain panel (AID 1159580);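 note: tested at 20 µM; growth read once vehicle control cultures reached saturation at 30 °C; 1 = growth at the plate median or of vehicle wells; lower values mean less growth of the strain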
Conditions: growth OD

Measured: normalized growth

O=c1c(O)c(-c2ccccc2)oc2ccc3occc3c12
inactive: S. cerevisiae deletion strains, locus YKL068W, hits give low values 0.962 | S. cerevisiae deletion strains, locus YKL085W, strain MDH1 (second series), hits give low values 0.937 | S. cerevisiae deletion strains, locus YKL085W, strain MDH1, hits give low values 0.937 | S. cerevisiae deletion strains, locus YKL190W, strain CNB1, hits give low values 0.941 | S. cerevisiae deletion strains, locus YKR026C, strain gcn3, hits give low values 0.954 | S. cerevisiae deletion strains, locus YKR091W, strain srl3, hits give low values 0.974 | S. cerevisiae deletion strains, locus YLL041C, strain sdh2, hits give low values 0.948 | S. cerevisiae deletion strains, locus YLR039C, strain RIC1, hits give low values 0.878 | S. cerevisiae deletion strains, locus YLR113W, strain HOG1, hits give low values 0.893 | S. cerevisiae deletion strains, locus YLR262C, strain YPT6, hits give low values 0.946 | S. cerevisiae deletion strains, locus YLR357W, strain rsc2, hits give low values 0.87 | S. cerevisiae deletion strains, locus YLR384C, strain iki3, hits give low values 0.954 | S. cerevisiae deletion strains, locus YML016C, strain PPZ1, hits give low values 0.939 | S. cerevisiae deletion strains, locus YMR231W, strain pep5, hits give low values 1 | S. cerevisiae deletion strains, locus YMR307W, strain GAS1, hits give low values 0.687 | S. cerevisiae deletion strains, locus YNL128W, strain TEP1, hits give low values 0.911 | S. cerevisiae deletion strains, locus YNL183C, strain NPR1, hits give low values 0.884 | S. cerevisiae deletion strains, locus YNL248C, strain rpa49, hits give low values 0.953 | S. cerevisiae deletion strains, locus YNL250W, strain rad50, hits give low values 0.921 | S. cerevisiae deletion strains, locus YNL322C, strain KRE1, hits give low values 0.954 | S. cerevisiae deletion strains, locus YNR049C, strain mso1, hits give low values 0.93 | S. cerevisiae deletion strains, locus YOL012C, strain htz1 1.09 | S. cerevisiae deletion strains, locus YOR061W, strain CKA2, hits give low values 0.935 | S. cerevisiae deletion strains, locus YOR069W, strain VPS5, hits give low values 0.932 | S. cerevisiae deletion strains, locus YOR231W, strain MKK1, hits give low values 0.909 | S. cerevisiae deletion strains, locus YPL241C, strain CIN2, hits give low values 0.966 | S. cerevisiae deletion strains, locus YPL256C, strain CLN2, hits give low values 0.982 | S. cerevisiae deletion strains, locus YPR141C, strain kar3, hits give low values 0.956
active: S. cerevisiae deletion strains, locus YJR075W, strain HOC1, hits give low values 0.861 | S. cerevisiae deletion strains, locus YKL009W, strain mrt4, hits give low values 0.793 | S. cerevisiae deletion strains, locus YKL160W, strain elf1, hits give low values 0.687 | S. cerevisiae deletion strains, locus YKR001C, strain vps1, hits give low values 0.772 | S. cerevisiae deletion strains, locus YLL001W, strain dnm1, hits give low values 0.657 | S. cerevisiae deletion strains, locus YLL026W, hits give low values 0.867 | S. cerevisiae deletion strains, locus YLR027C, strain aat2, hits give low values 0.795 | S. cerevisiae deletion strains, locus YLR058C, strain SHM2, hits give low values 0.854 | S. cerevisiae deletion strains, locus YLR102C, strain apc9, hits give low values 0.912 | S. cerevisiae deletion strains, locus YLR221C, strain rsa3, hits give low values 0.844 | S. cerevisiae deletion strains, locus YLR258W, strain gsy2, hits give low values 0.745 | S. cerevisiae deletion strains, locus YLR262C, strain YPT6 (second series), hits give low values 0.795 | S. cerevisiae deletion strains, locus YLR268W, strain sec22, hits give low values 0.77 | S. cerevisiae deletion strains, locus YLR320W, strain mms22, hits give low values 0.76 | S. cerevisiae deletion strains, locus YLR330W, strain CHS5, hits give low values 0.847 | S. cerevisiae deletion strains, locus YLR342W, strain FKS1 (second series), hits give low values 0.755 | S. cerevisiae deletion strains, locus YLR342W, strain FKS1, hits give low values 0.796 | S. cerevisiae deletion strains, locus YLR370C, strain arc18, hits give low values 0.768 | S. cerevisiae deletion strains, locus YLR371W, strain rom2, hits give low values 0.655 | S. cerevisiae deletion strains, locus YLR418C, strain cdc73, hits give low values 0.451 | S. cerevisiae deletion strains, locus YML032C, strain rad52, hits give low values 0.685 | S. cerevisiae deletion strains, locus YML120C, strain ndi1, hits give low values 0.753 | S. cerevisiae deletion strains, locus YML124C, strain tub3, hits give low values 0.899 | S. cerevisiae deletion strains, locus YMR058W, strain fet3, hits give low values 0.817 | S. cerevisiae deletion strains, locus YMR078C, strain ctf18, hits give low values 0.852 | S. cerevisiae deletion strains, locus YMR125W, strain sto1, hits give low values 0.877 | S. cerevisiae deletion strains, locus YMR129W, hits give low values 0.88 | S. cerevisiae deletion strains, locus YMR205C, strain PFK2, hits give low values 0.611 | S. cerevisiae deletion strains, locus YMR223W, strain ubp8, hits give low values 0.762 | S. cerevisiae deletion strains, locus YMR263W, strain SAP30, hits give low values 0.854 | S. cerevisiae deletion strains, locus YNL067W, strain RPL9B, hits give low values 0.863 | S. cerevisiae deletion strains, locus YNL071W, strain lat1, hits give low values 0.363 | S. cerevisiae deletion strains, locus YNL209W, strain ssb2, hits give low values 0.853 | S. cerevisiae deletion strains, locus YNL233W, strain BNI4, hits give low values 0.693 | S. cerevisiae deletion strains, locus YNL271C, strain bni1, hits give low values 0.889 | S. cerevisiae deletion strains, locus YNL298W, strain CLA4, hits give low values 0.887 | S. cerevisiae deletion strains, locus YNL307C, strain MCK1, hits give low values 0.521 | S. cerevisiae deletion strains, locus YNL322C, strain KRE1 (second series), hits give low values 0.814 | S. cerevisiae deletion strains, locus YNR052C, strain pop2, hits give low values 0.864 | S. cerevisiae deletion strains, locus YOL147C, strain pex11, hits give low values 0.703 | S. cerevisiae deletion strains, locus YOR001W, strain rrp6, hits give low values 0.826 | S. cerevisiae deletion strains, locus YOR070C, strain gyp1, hits give low values 0.806 | S. cerevisiae deletion strains, locus YOR080W, strain dia2, hits give low values 0.889 | S. cerevisiae deletion strains, locus YOR083W, strain WHI5, hits give low values 0.79 | S. cerevisiae deletion strains, locus YOR106W, strain vam3, hits give low values 0.737 | S. cerevisiae deletion strains, locus YOR136W, strain idh2, hits give low values 0.876 | S. cerevisiae deletion strains, locus YOR144C, strain elg1, hits give low values 0.823 | S. cerevisiae deletion strains, locus YOR184W, strain ser1, hits give low values 0.557 | S. cerevisiae deletion strains, locus YOR265W, strain rbl2, hits give low values 0.85 | S. cerevisiae deletion strains, locus YOR270C, strain vph1, hits give low values 0.409 | S. cerevisiae deletion strains, locus YOR290C, strain snf2, hits give low values 0.589 | S. cerevisiae deletion strains, locus YOR316C, strain cot1, hits give low values 0.881 | S. cerevisiae deletion strains, locus YPL051W, strain arl3, hits give low values 0.725 | S. cerevisiae deletion strains, locus YPL078C, strain atp4, hits give low values 0.513 | S. cerevisiae deletion strains, locus YPL106C, strain sse1, hits give low values 0.769 | S. cerevisiae deletion strains, locus YPL240C, strain hsp82, hits give low values 0.833 | S. cerevisiae deletion strains, locus YPR119W, strain clb2, hits give low values 0.888 | S. cerevisiae deletion strains, locus YPR163C, strain tif3, hits give low values 0.72 | S. cerevisiae deletion strains, locus YPR167C, strain met16, hits give low values 0.851 | S. cerevisiae deletion strains, strain wtn01, hits give low values 0.757 | S. cerevisiae strains, strain wild type, hits give low values 0.896
